CHT block – inhibitors of human choline transporter CHT; B-score at 10 µM; 0.86% of 310,000 active; CHT-expressing cells, membrane potential dye, choline response; stronger effect = lower value; High affinity choline transporter 1 (Homo sapiens), Q9GZV3;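 active means B-score over 3 SD under the library average, and starting fluorescence ratio not unusually high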;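 further: choline stimulus applied at its EC90 after an EC20 pre-addition; B-score computed on integrated fluorescence ratio after choline addition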
AI-2 QS modul – Vibrio harveyi AI-2 quorum sensing modulators, primary screen, JMH597 strain, luminescence/OD600 ratio; Vibrio harveyi JMH597 AI-2 luminescence/OD600 ratio, 9 h; stronger effect = lower value; strain lacks LuxN and CqsS sensors; 0 = neutral-control median; activity change, % at 7.5 µM; 0.4% of 300,000 active; AID 2094, 2009; in the data active means activity change below about -75%, passing the limit was not always enough;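 further: luminescence divided by OD600 gain over 9 h not by final OD600 alone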
CHT allo act – CHT positive allosteric modulators, primary screen, cell-based, membrane potential dye, choline EC20; High affinity choline transporter 1 (Homo sapiens), Q9GZV3; CHT-expressing cells; stronger effect = higher value; LV-AA mutant CHT in HEK293 cells; B-score at 10 µM; 0.49% of 310,000 active;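 active means initial fluorescence not abnormally high and integrated response B-score, plate-corrected, over 3 SD above library mean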
Platelet DG rel – inhibitors of platelet dense granule secretion, primary screen, cell-based, MLPCN, human platelets | human platelet-rich plasma, SFLLRN dense granule ATP release, luminescence | inhibition, %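 (compounds screened at 7.5 µM in platelet-rich plasma)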 | 0.22% of 300,000 active;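 active means mean replicate score, as percent of positive control, at or above 50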
VLA-4 inh – inhibition in human VLA-4 binding assay, primary screen, VLA-4 allosteric modulator project, MLPCN library, flow cytometry, VLA-4 expressing cells | Integrin alpha-4 (Homo sapiens), P13612 | ligand binding flow cytometry | inhibition, % (about 7 µM as worked out from the volumes in the protocol) | 0.2% of 330,000 active | AID 2557, 2010; in the data active means inhibition above about 50%
Target sequence (P13612 whole entry, looked up): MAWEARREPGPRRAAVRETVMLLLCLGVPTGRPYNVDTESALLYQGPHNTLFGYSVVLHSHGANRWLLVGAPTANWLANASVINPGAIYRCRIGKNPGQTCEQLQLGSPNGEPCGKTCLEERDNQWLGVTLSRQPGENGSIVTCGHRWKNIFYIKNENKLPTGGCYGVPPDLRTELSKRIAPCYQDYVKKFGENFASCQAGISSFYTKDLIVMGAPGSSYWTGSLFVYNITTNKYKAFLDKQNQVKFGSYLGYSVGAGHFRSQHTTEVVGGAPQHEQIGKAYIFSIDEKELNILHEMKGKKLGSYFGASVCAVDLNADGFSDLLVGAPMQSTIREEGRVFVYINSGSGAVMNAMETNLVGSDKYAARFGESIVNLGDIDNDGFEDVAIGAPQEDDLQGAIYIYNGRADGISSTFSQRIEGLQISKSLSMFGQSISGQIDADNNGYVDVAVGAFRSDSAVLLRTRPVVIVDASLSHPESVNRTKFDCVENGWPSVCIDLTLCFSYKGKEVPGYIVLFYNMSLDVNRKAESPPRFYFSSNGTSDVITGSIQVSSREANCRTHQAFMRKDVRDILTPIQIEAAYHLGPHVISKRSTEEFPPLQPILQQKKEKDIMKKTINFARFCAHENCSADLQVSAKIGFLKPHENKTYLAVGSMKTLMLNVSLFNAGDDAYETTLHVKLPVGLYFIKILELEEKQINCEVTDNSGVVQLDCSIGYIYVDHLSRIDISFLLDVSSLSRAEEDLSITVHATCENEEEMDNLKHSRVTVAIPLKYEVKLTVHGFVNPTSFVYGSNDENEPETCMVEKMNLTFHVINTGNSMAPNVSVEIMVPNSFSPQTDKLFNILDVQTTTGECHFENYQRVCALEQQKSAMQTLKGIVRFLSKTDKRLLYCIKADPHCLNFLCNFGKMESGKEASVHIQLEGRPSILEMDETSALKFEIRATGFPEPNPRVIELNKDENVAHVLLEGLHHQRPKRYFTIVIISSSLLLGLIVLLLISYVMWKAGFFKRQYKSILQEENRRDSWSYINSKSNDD
HIF act – HIF pathway transcriptional activators, primary screen, cell-based, U2OS HRE-luciferase, luminescence; U2OS HRE-luciferase reporter; normalized: DMSO 0%, desferrioxamine 100%; activation, % at 7.5 µM (by protocol); 0.32% of 300,000 active;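 active means mean activation of at least 10% of the iron chelator positive control signal, with at least half of replicates also reaching 10%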
VLA-4 allo CP – retest of VLA-4 allosteric modulators, confirmation, cell-based, cherry-picked plates, U937, HUTS-21 LIBS antibody; U937 cells, HUTS-21 LIBS mAb binding, flow cytometry; LDV ligand present at threefold Kd; shares compounds with VLA-4 inh; 2% of 1,300 active; inhibition, % at 6.7 µM; AID 2813, 2010; in the data active means inhibition above about 40%;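 further: 0% = ligand without compound and 100% = no ligand background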
The depositor's hits bear a star; i = inactive; x = no result shown. The list is not random: actives were taken first. Their share in the collection is about 2.2%.

SMILES | CHT block | AI-2 QS modul | CHT allo act | Platelet DG rel | VLA-4 inh | HIF act | VLA-4 allo CP
Cc1nc(Cl)sc1C(=O)Nc1cccc2ccccc12 | i | 10 | i | -2 | -2 | 1 | x
COc1cccc(C(=O)Nc2ncc3c(n2)CC(C)CC3=O)c1 (centres undefined) | i | 17 | i | 3 | 62* | 0 | 0
COc1ccc(C)cc1NC(=O)Cn1c(=O)oc2ccccc21 | i | 18 | i | 6 | 44 | 0 | -20
Cc1ccc(SCCC(=O)NNC(=O)c2ccccc2F)cc1 | x | x | x | x | 0 | x | x
COc1ccc(CCNC(=O)c2nc(-c3cccs3)no2)cc1OC | i | 13 | i | 4 | -6 | 0 | x
CCOc1ccccc1NC(=O)C1CCCN(S(=O)(=O)c2ccc3c(c2)C(C)(C)C(=O)N3C)C1 (centres undefined) | i | 29 | i | -10 | 50* | 0 | 0
Cc1cccn2c(=O)c(/C=C(\C#N)C(=O)NC3CCS(=O)(=O)C3)c(N3CCC(C)CC3)nc12 (centres undefined) | i | 18 | i | 1 | 1 | 0 | x
Cc1ccc(C(CCN)c2ccco2)cc1 (centres undefined) | i | 8 | i | -2 | 3 | 0 | x
CC(=O)Nc1ccc(S(=O)(=O)N2c3ccccc3NC(=O)CC2C)c(Cl)c1 (centres undefined) | i | 4 | i | -17 | -1 | 0 | x
CCC(=O)c1cn(CC(=O)Nc2ccccc2F)c2ccccc12 | i | 13 | i | 1 | 11 | -16 | 3
COC(=O)Cc1cc(=O)n2[nH]c(C)c(-c3ccccc3)c2n1 | i | 4 | i | 2 | -1 | 0 | x
COc1ccc(C(=O)NCc2cccnc2)cc1C(=O)NCc1cccnc1 | i | x | i | x | 56* | x | -1
O=C(CSc1nnc(NC(=O)C2CC2)s1)Nc1ccccc1C(F)(F)F | i | 1 | i | -1 | -3 | -1 | x
O=C(COC(=O)c1ccc(Br)o1)Nc1cccc(S(=O)(=O)N2CCCCC2)c1 | x | x | x | x | -6 | x | x
CCn1nnnc1NCc1c(OC)ccc2ccccc12 | i | 16 | i | -6 | 9 | 0 | x
O=C(c1cc(-c2ccccn2)nc2c(Cl)cccc12)N1CCN(C(=O)C2CCCO2)CC1 (centres undefined) | i | 21 | i | 16 | 1 | 0 | 0
CCC(=O)NC(c1ccc(OC)cc1)c1c(O)ccc2ccccc12 (centres undefined) | i | 19 | i | 3 | 5 | 1 | x
N#CC1=C(N)Oc2c(ccc3cccnc23)C1c1cccnc1 (centres undefined) | i | 17 | i | -1 | 4 | 0 | x
CC(Sc1nnc(-c2ccncc2)n1C)C(=O)Nc1ccc(N2CCOCC2)cc1 (centres undefined) | x | x | x | x | 1 | x | x
COc1ccccc1N1CCN(CC(=O)Nc2ccccc2C(=O)NC(C)c2ccccc2)CC1 (centres undefined) | x | x | x | x | 9 | x | x
c1ccc(-c2ncnc3cc4n(c23)CCC4)cc1 | i | 14 | i | 3 | 61* | 1 | -1
CCn1c2ccccc2c2cc(NC(=O)c3cc(OC)cc(OC)c3)ccc21 | i | 29 | i | -2 | 47 | 0 | 32
COc1cc(OC)c(C(=O)OCC(=O)NC2CCCCCCC2)cc1OC | x | x | x | x | 5 | x | x
COc1ccc(-n2cnc3cc(C(=O)NCCN4CCOCC4)ccc32)cc1 | i | 21 | i | -1 | 43 | 0 | -7
NS(=O)(=O)c1cccc(NC(=O)CCN2C(=O)C3CCCCC3C2=O)c1 (centres undefined) | x | x | x | x | 53* | x | -5
SMILES | CHT block | AI-2 QS modul | CHT allo act | Platelet DG rel | VLA-4 inh | HIF act | VLA-4 allo CP
COc1ccccc1NC(=O)c1c(C)oc2c1CCCC2 | i | 13 | i | -1 | 93* | 0 | 4
COc1ccc(C(C#N)c2ccc(=O)[nH]n2)cc1 (centres undefined) | i | 2 | i | -6 | 55* | 0 | -9
N#Cc1c(SCC(=O)O)nc(-c2ccccc2)c2c1CCCC2 | i | 7 | i | 14 | 94* | 0 | 0
Clc1nnc(Cl)c2c1ncn2Cc1ccccc1 | i | 9 | i | 3 | 2 | 0 | x
COC(=O)CN1CCN(C(c2ccccc2)c2ccccc2)CC1 | i | 17 | i | 2 | -3 | -1 | x
COC(=O)Nc1ccc(S(=O)(=O)N2CCC(C(=O)N3CCCC(C)C3)CC2)cc1 (centres undefined) | i | 34 | i | -3 | 2 | -2 | x
CC1Cc2ccccc2N1c1ncnc(N)c1[N+](=O)[O-] (centres undefined) | i | 17 | i | 4 | 53* | 7 | 16
O=C(Nc1ccsc1C(=O)O)c1cccc(C(F)(F)F)c1 | i | 27 | i | -3 | 40 | -16 | -17
CCCCN(CCCNC(=O)c1ccc2nc(N3CCOCC3)sc2c1)Cc1ccccc1 | i | 4 | i | 3 | -112 | -1 | 10
CC(C)Oc1cccc(-c2cc(C(=O)N3CCN(c4ncccn4)CC3)c3ccccc3n2)c1 | i | 13 | i | 2 | 17 | 0 | -2
CCC(=O)Oc1ccc(C2NC(=O)c3ccccc3O2)cc1OC (centres undefined) | i | 1 | i | -5 | -3 | 0 | x
CCC(C)C(NC(=O)c1ccc(Cl)cc1)C(=O)O (centres undefined) | i | 11 | i | 19 | 93* | 0 | 3
Cc1cccc(NC(=O)N2CCc3ccccc3C2)c1C | i | 13 | i | 2 | 5 | 0 | x
CS(=O)(=O)NCCCCCCNS(C)(=O)=O | i | 25 | i | -4 | -1 | -1 | x
CC(=O)Nc1ccc(NC(=O)C(C)OC(=O)C2CCN(S(=O)(=O)c3ccc4c(c3)OCCO4)CC2)cc1 (centres undefined) | i | 17 | i | 8 | 4 | 0 | x
CCC(COC(=O)Nc1cccc(C)c1)NC(=O)OCC(C)C (centres undefined) | i | 23 | i | -40 | 94* | 0 | -4
CCCN1CCN(CCCNC(=O)c2ccc3nc(N4CCC(C)CC4)sc3c2)CC1 | i | 13 | i | 6 | 10 | 3 | -2
CCNC(=O)COC(=O)c1cc(S(=O)(=O)N2CCCc3ccccc32)ccc1Cl | i | -12 | i | -3 | 7 | 0 | -3
C[C@H](NCCc1ccc(O)cc1)[C@H](O)c1ccc(O)cc1 | i | x | i | x | 52* | x | -9

Screening results as filed in PubChem.
